High-throughput results: PubChem, several laboratories
CYP2C9 inhib – blockers of cytochrome P450 2C9 activity – biochemical, luminescence, ADME assay, primary screen; P11712; CYP2C9 Supersomes, luciferin-H conversion; inhibition, % at 5 µM; 96,000 tested, 20% active; AID 777, 2007;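 active = blocking of liver enzyme CYP2C9 beyond about 50% at 5 µM, limit read from the data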
CYP2C19 inh – blockers of cytochrome P450 2C19 activity – biochemical, luminescence, ADME assay, primary screen; inhibition, % at 5 µM; P33261; 96,000 tested, 21% active; AID 778, 2007; CYP2C19 Supersomes, luciferin-H EGE luminescence, 30 min;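 active = CYP2C19 inhibition above a set limit at 5 µM in the primary screen, cut at about 50% in these data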;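 note: plate controls were negative control wells for no effect and 2.5 mM tranylcypromine positive control for full effect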
Target sequence (P33261 whole entry, looked up): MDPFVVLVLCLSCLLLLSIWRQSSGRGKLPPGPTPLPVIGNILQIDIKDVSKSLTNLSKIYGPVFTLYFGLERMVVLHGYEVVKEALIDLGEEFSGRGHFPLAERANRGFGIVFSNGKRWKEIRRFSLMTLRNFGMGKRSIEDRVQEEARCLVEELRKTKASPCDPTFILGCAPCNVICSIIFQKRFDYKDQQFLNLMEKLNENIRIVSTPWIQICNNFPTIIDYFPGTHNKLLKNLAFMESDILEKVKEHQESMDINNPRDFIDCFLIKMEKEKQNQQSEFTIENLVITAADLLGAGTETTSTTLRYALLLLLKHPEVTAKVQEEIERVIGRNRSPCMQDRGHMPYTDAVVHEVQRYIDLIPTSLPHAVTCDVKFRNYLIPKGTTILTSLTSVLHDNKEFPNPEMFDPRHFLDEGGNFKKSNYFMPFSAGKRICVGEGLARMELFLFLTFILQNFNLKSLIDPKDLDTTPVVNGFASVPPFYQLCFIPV
PostGolgi ctrl – growth inhibition of yeast control strain, primary screen, counter-screen for post-Golgi transport modulator project; efflux-deficient yeast background strain, growth absorbance A615, 16 h; inhibition, % at 10 µM; 98,000 tested, 5% active; AID 738, 2007
CYP2C19 act – human CYP2C19 activators, primary screen, biochemical, luminescence. recombinant CYP2C19, luciferin-H EGE luminescence; stronger effect = higher value; 0 = fully inhibited enzyme, 1 = untreated enzyme. Cytochrome P450 2C19 (Homo sapiens), P33261. 96,000 tested, under 10 active. activation factor at 5 µM;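 active = activation factor of at least 2 at 5 µM in the primary screen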;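 note: 0 = wells with 2.5 mM tranylcypromine and 1 = vehicle-only wells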
CYP2C9 act – human CYP2C9 activators, primary screen, biochemical, luminescence; Cytochrome P450 2C9 (Homo sapiens), P11712; recombinant CYP2C9, luciferin-H conversion; stronger effect = higher value; factor 1 = untreated enzyme, 0 = blocked; 96,000 tested, 1.4% active; activation factor at 5 µM;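 active = activation factor of 2 or more for CYP2C9 at a 5 µM dose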;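 note: 0 = sulfaphenazole-blocked wells and 1 = vehicle-only wells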
PostGolgi yeast – phenotypic screen on post-Golgi transport, primary screen; post-Golgi transport phenotypic cell assay; inhibition, % at 10 µM; 98,000 tested, 0.9% active;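 note: yeast cells grown in 1536-well plates; yeast grown about 18 h at 30C before absorbance read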
Starred values were filed as active, the others as inactive; . = not tested or not shown. In the library only some 32% were active in any assay of this set; here they are far more common. Cut-off read from the data, not from the text of the source, unless noted: active = inhibition above about 30%; inactive = the rest.

SMILES	CYP2C9 inhib	CYP2C19 inh	PostGolgi ctrl	CYP2C19 act	CYP2C9 act	PostGolgi yeast
Cn1c(NC(=O)c2ccco2)cc(=O)n(C)c1=O	4	2	6	1	1	-4
COc1ccc(-n2c(SCC(=O)Nc3nccs3)nc3sc4c(c3c2=O)CCN(C)C4)cc1	16	36	-5	0.6	0.8	0
COc1cccc(CNCCc2c[nH]c3ccccc23)c1OCc1ccc(F)cc1	8	27	81*	0.7	0.9	93*
Cn1cc(S(=O)(=O)Nc2cccc(F)c2)c(=O)n(C)c1=O	12	20	10	0.8	0.9	7
COc1ccc(S(=O)(=O)C(C#N)c2nc3ccccc3nc2N2CCC(C)CC2)cc1 (configuration not stated)	-8	-3	.	1	1.1	.
CCS(=O)(=O)N1CCN(c2ccccc2F)CC1	90*	50*	4	0.5	0.1	4
O=C(NCc1ccc2c(c1)OCO2)c1ccc(N2C(=O)C3CCCCC3C2=O)cc1 (configuration not stated)	24	15	10	0.8	0.8	-2
CC(C)(C)c1ccc(-c2nnc(SCCC#N)n2C2CCCC2)cc1	41	14	48*	0.9	0.6	0
NS(=O)(=O)c1ccc(Nc2nc(-c3ccc(O)cc3O)cs2)cc1	68*	79*	13	0.2	0.3	-1
COC(=O)CCP(=O)(O)Cc1ccccc1CP(=O)(O)CCC(=O)OC	2	-1	-3	1	1	4
CCSc1nnc(NC(=O)C(C)(C(F)(F)F)C(F)(F)F)s1	75*	-6	23	1.1	0.2	16
CCOC(=O)C(C)Sc1nc(-c2ccco2)cc(C(F)(F)F)c1C#N (configuration not stated)	20	7	12	0.9	0.8	-6
COc1cc(NS(=O)(=O)c2ccc(Br)s2)cc(OC)c1	96*	100*	14	0	0	-13
COCCN(CCOC)Cc1c(C)[nH]c2ccccc2c1=O	35	65*	-6	0.4	0.7	1
Cc1cccc(N(C)S(=O)(=O)c2cccc3nsnc23)c1	-70	64*	12	0.4	1.7	15
COc1ccc(CCNC(=O)CC2Oc3ccc(Cl)cc3NC2=O)cc1OC (configuration not stated)	-51	59*	18	0.4	1.5	-4
Clc1cccc(N2CCN(CCNc3nc4ccccc4n4cnnc34)CC2)c1	17	3	14	1	0.8	5
CC(C)(C)OC(=O)Cn1c(=O)cnc2ccccc21	-10	34	6	0.7	1.1	4
CC(C)(C)NCc1ccccc1OCc1cccs1	2	-8	10	1.1	1	1
Cc1ccc(CCNC(=O)C2CCN(S(=O)(=O)c3c(C)nn(C)c3C)CC2)cc1	-37	15	23	0.8	1.4	-2
CC(=O)Nc1ccc(C(=O)NC(CC(=O)O)c2ccc(Cl)cc2)cc1 (configuration not stated)	2	-7	-3	1.1	1	21
COc1ccc(CCNC(=O)c2cccnc2)cc1	29	35	19	0.7	0.7	-2
Cc1ccc(Cn2cccc(NC(=O)NC3CCCCC3)c2=O)cc1	33	65*	15	0.4	0.7	-10
CCOC(=O)c1ccc(N2C(=O)C(O)=C(C(C)=O)C2c2ccc(O)c(OC)c2)cc1 (configuration not stated)	81*	9	23	0.9	0.2	1
Cc1ccc(NC(=O)CSc2nnc(CSc3nc(C)cc(C)n3)n2Cc2ccco2)c(C)c1	28	8	14	0.9	0.7	-1
SMILES	CYP2C9 inhib	CYP2C19 inh	PostGolgi ctrl	CYP2C19 act	CYP2C9 act	PostGolgi yeast
CCOC(=O)CNC(=O)c1cc(-c2ccc3c(c2)OCCO3)oc1C	-2	7	9	0.9	1	-5
COC(=O)C1=C(C)NC2=C(C1c1ccc(O)cc1)S(=O)(=O)c1ccccc12 (configuration not stated)	87*	62*	8	0.4	0.1	-7
O=C(NC1=NC2CCCCC2N1)c1ccccc1 (configuration not stated)	2	32	-8	0.7	1	-1
Cn1c(Cl)c(/C=N/OC(=O)c2ccccc2Cl)c2ccccc21	-29	-11	11	1.1	1.3	10
COc1ccc(COC(=O)c2nc3nc(C)cc(C)n3n2)cc1F	-13	36	-2	0.6	1.1	12
CCN(CC(F)(F)C(F)F)S(=O)(=O)c1ccc(NC(=O)OC)cc1	41	22	7	0.8	0.6	1
CCn1c(SCC#N)nc2c(c1=O)C1(CCCC1)Cc1ccccc1-2	89*	60*	52*	0.4	0.1	0
CC(Sc1ccsc1[N+](=O)[O-])C(=O)NCCc1ccc(Cl)cc1 (configuration not stated)	70*	57*	34*	0.4	0.3	70*
COc1ccc(NC(=O)C2CCC(CNc3c(N4CCCCC4)c(=O)c3=O)CC2)cc1OC (configuration not stated)	36	19	24	0.8	0.6	0
CC(Nc1cccc2ccccc12)C(=O)N/N=C/c1ccccn1 (configuration not stated)	-14	86*	4	0.1	1.1	-4
COc1ccc(OC)c(C(=O)CSc2nnc(Cc3cccs3)n2CCc2ccccc2)c1	37	55*	16	0.4	0.6	0
O=C(c1ccco1)N1CCCC(c2ccccc2)C1 (configuration not stated)	11	29	14	0.7	0.9	1
O=C(c1cc(-c2cccc(O)c2)on1)N1CCCCC1	-93	51*	-1	0.5	1.9	1
CC(=O)c1c(C)[nH]c(C(=O)Nc2ccc(C)cn2)c1C	9	33	3	0.7	0.9	-1
CCc1nc(N)c(C#N)c(-c2ccc(O)c(OC)c2)c1C	-5	53*	9	0.5	1	9
COc1ccc(Cl)cc1NC(=O)c1ocnc1C	-164	6	7	0.9	2.6*	2
Cc1ccc(N(CC(=O)N2CCc3ccccc32)S(=O)(=O)c2cccs2)cc1	9	5	24	1	0.9	-4
CN(C(=O)NC(=O)C1=C(N2CCOCC2)/C(=C/c2ccccc2)CC1)S(C)(=O)=O	6	19	12	0.8	0.9	-1
COc1cccc(-c2nc(N3CCCCC3C)c3ccccc3n2)c1O (configuration not stated)	84*	24	75*	0.8	0.2	18
